ALDH1A1 block = qHTS Assay for Inhibitors of Aldehyde Dehydrogenase 1 (ALDH1A1) | AID 1030, 2008 | 220,000 tested, 7.3% active | Purified ALDH1A1, NADH fluorescence, propionaldehyde substrate | Potency, µM (doses to about 75.3 µM), usual class: inhibitors | Aldehyde dehydrogenase 1A1 (Homo sapiens), P00352
Target sequence (P00352 whole entry, looked up): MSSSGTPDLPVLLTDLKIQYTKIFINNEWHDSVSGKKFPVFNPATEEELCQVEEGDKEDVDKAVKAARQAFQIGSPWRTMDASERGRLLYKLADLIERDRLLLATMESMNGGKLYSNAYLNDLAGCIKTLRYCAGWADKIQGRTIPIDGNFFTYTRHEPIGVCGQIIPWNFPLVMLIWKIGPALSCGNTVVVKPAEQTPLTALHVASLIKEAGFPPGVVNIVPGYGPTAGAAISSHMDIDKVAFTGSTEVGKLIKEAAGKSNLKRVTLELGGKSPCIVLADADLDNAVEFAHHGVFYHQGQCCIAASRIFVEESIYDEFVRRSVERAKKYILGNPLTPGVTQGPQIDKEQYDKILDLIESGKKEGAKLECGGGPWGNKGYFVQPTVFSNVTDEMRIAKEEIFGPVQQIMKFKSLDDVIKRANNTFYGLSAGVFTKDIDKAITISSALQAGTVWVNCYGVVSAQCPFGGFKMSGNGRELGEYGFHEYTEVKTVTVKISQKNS
HPGD inh = qHTS Assay for Inhibitors of HPGD (15-Hydroxyprostaglandin Dehydrogenase). Potency, µM, most hits filed as inhibitors. purified HPGD, NADH fluorescence kinetic, PGE2 substrate. 150,000 tested, 4.3% active. 15-hydroxyprostaglandin dehydrogenase [NAD(+)] (Homo sapiens), P15428
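20 nM HPGD preincubated 15 min at room temperature with compound in 50 mM Tris-HCl pH 8, 0.01% Tween 20. Started with 1 mM NAD+ and 30 uM prostaglandin E2; NADH fluorescence (360/450 nm) read 5 times over 30-s intervals, last minus first.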
HttQ103 aggreg = qHTS Multiplex Assay to Identify Dual Action Probes in a Cell Model of Huntington: Aggregate Formation (GFP); Potency, µM (series often up to 46.1 µM), hits mostly inhibitors; AID 1688, 2009; PC12 HttQ103-GFP aggregates, Acumen cytometry, 40 h; 220,000 tested, 1.1% active; active means well fitted curve in the direction sought with a large enough effect; inconclusive means small, poorly fitted or top-dose-only effect, or another doubt; inactive means no such curve, though single readings can be large; an effect the other way counts as inactive or inconclusive; further: nearly all actives have a fitted effect of over 60% in size
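Steps: seed 1500 PC12 HTTQ103-GFP cells/well; add tebufenozide, 100 nM final; add compound titration; add ATPLite reagent; quantify GFP aggregates by laser scanning cytometry.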
HTT cytoprotect = qHTS Multiplex Assay to Identify Dual Action Probes in a Cell Model of Huntington: Cytoprotection (ATP). AID 1471, 2008. PC12 HTT-Q103 induced, cytoprotection, ATP luminescence, 40 h. 230,000 tested, 0.14% active. Potency, µM (highest dose often 56.4 µM), hits mostly activators; active means well fitted curve in the direction sought with a large enough effect; inconclusive means small, poorly fitted or top-dose-only effect, or another doubt; inactive means no such curve, though single readings can be large; an effect the other way counts as inactive or inconclusive; further: nearly all actives have a fitted effect of over 45% in size
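Stable PC12 Q103-GFP cells in serum-supplemented, phenol red-free DMEM; induction by tebufenozide at 100 nM final; compound dose series; cell viability quantified luminescently from ATP.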
LMNA splice mod = qHTS Assay for Modulators of Lamin A Splicing; HeLa LMNA splicing GFP/RFP minigene ratio, 48 h; AID 1487, 2009; 200,000 tested, 0.01% active; Potency, µM (titrated, usually from 46.1 µM), hits mostly inhibitors; active means well fitted inhibition curve with a large enough effect in the signal ratio, with a control signal flat, not every such curve was filed as active; inconclusive means small, poorly fitted or top-dose-only effect, or effect the other way, or a change in a side signal; the % refers to the signal ratio
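S3 HeLa cells stably expressing lamin A-EGFP splicing minigene plus DsRed2, 600 cells/well, 48 h compound exposure at 37C. Laser-scanning cytometry; analysed as GFP (500-530 nm)/RFP (575-640 nm) total intensity ratio; 0.5% DMSO vehicle.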
Hits are given with their value; 0 = inactive; ? = inconclusive; - = no result given; [ ] = another dose, or the depositor's remark. Compounds with a hit are over-represented: about 8.8% of the library has one in this group of screens. Unless noted, the call rests on the fitted dose curve; in most records, active means well fitted inhibition curve with a large enough effect (not every such curve was filed as active); inconclusive means small, poorly fitted or top-dose-only effect, or another doubt; inactive means no such curve, though single readings can be large or run the other way.

SMILES	ALDH1A1 block	HPGD inh	HttQ103 aggreg	HTT cytoprotect	LMNA splice mod
O=C(Oc1ccc2ccccc2c1Br)N1CCCCCC1	0	32µM	?	0	?
CCC(C)(C(=O)NC1CCCC1)N(Cc1cccs1)C(=O)c1ccc2c(c1)OCO2 (configuration not stated)	0	0	0	0[10 µM]	0
O=C(O)Cc1sc(N/N=C\c2ccccc2)nc1-c1ccccc1	1.1µM	?	0	0[10 µM]	?
O=C(NCC1CCCO1)c1nn2c(c1Cl)NC(c1ccc(F)cc1)CC2C(F)(F)F (configuration not stated)	0	0	0	0	0
CC(=O)Nc1sc2c(c1C(c1ccncc1)N1CCOCC1)CCCC2 (configuration not stated)	25.1µM	-	0	0	?
CCN1C(=O)[C@H]2[C@@H]3[C@H](O)C=CC(=O)[C@H]3CC[C@H]2C1=O	3.2µM	-	-	?	-
CSc1nnc2c3ccccc3n(Cc3ccccc3)c2n1	0	0	0	0	0
CCCCCOC(=O)c1[nH]c2c(c1C)C(=O)CC(c1ccco1)C2 (configuration not stated)	28µM	0	0	0	?
Cc1[nH]c(=S)c(C#N)c(C)c1C(=O)Nc1ccccc1	?	22µM	0	0	0
CCc1cccc(NC(=O)CSC2=NS(=O)(=O)c3ccccc32)c1	?	22.4µM	0	0	0
NNc1nc(-c2ccccc2)c2ccccc2n1	0	-	0	0	0
O=C(NCCCN1CCN(c2ccc(F)cc2)CC1)c1ccc2nc(Cc3ccccc3)oc2c1	-	-	-	-	0
Cc1ccc(C2CC(=O)Oc3cc(C)c(Cl)cc32)cc1 (configuration not stated)	0	0	-	0	-
O=C(C[n+]1ccc(Cc2ccccc2)cc1)Nc1ccc([N+](=O)[O-])cc1Cl	20µM	-	?	-	?
COc1ccc(C(C)=O)cc1COC(=O)Cc1n[nH]c(=O)c2ccccc12	?	22.4µM	0	0[10 µM]	0
O=C1CC(=O)N(c2ccccc2)N1c1ccccc1	0	0	0	0[0.074 µM]	0
O=S(=O)(NCc1nc2cccnc2n1Cc1ccccc1Cl)c1ccc2c(c1)CCCC2	-	-	-	-	0
COC(=O)C/C=C\[C@@H](C)[C@@H](/C=N\O[C@@H](C)c1cn([C@H]2COC[C@H]2O)nn1)NS(=O)(=O)c1ccc(C)cc1	0[13.5 µM]	-	-	?	-
CCn1c2ccccc2c2cc(NC(=O)c3ccc(Br)o3)ccc21	2.24µM	4.47µM	0	0	0
Cc1ccc(SCCNC(=O)c2ccccc2)cc1	?	16µM	0	0	0
O=C1COc2ccc(C(=O)CSc3nnnn3-c3ccccc3)cc2N1	5µM	0	0	0[10 µM]	0
N#Cc1ccc(NC(=O)Nc2ccc(Cl)cc2)cc1	0	0	25.1µM	0[10 µM]	?
COc1ccc(-c2cc(=O)oc3cc(OCC(=O)c4cccc([N+](=O)[O-])c4)ccc23)cc1	0	2.82µM	0	-	?
O=C1C(=O)N(Cc2cccc([N+](=O)[O-])c2)c2ccccc21	0.05µM	?	?	0[10 µM]	0
CN(/C=C1/C(=O)CNC1=O)CCO	0	-	0	0	0
SMILES	ALDH1A1 block	HPGD inh	HttQ103 aggreg	HTT cytoprotect	LMNA splice mod
COc1ccc(-n2c(Cc3cccn3C)nnc2SCC(=O)Nc2cccc(C)c2C)cc1	14µM	0	0	0	0
CN(Cc1ccccc1)C(=O)CSc1nc2ccsc2c(=O)n1-c1ccc(F)cc1	-	-	-	-	0
O=C1c2ccccc2S(=O)(=O)N1CC(O)Cn1ccc2ccccc21 (configuration not stated)	13µM	0	0	0	0
O=C(Nc1ccc(O)cc1)c1cccc(Oc2ccc([N+](=O)[O-])cc2)c1	0	-	0[9.22 µM]	0[10 µM]	-
O=C(Nc1ccc2cn[nH]c2c1)c1c(Cl)cccc1Cl	0	22µM	0	0[10 µM]	0
Cc1cc([N+](=O)[O-])c2[nH]c(C(=O)N/N=C/c3ccccc3C(=O)O)c(-c3ccccc3)c2c1	1.4µM	?	0	?	?
O=c1c2c(nc3n1CCCCC3)-c1ccccc1CC21CCCC1	0.63µM	0	?	0[10 µM]	?
COc1ccccc1-n1cnc2cc(NCc3ccccc3O)ccc21	-	-	0[9.22 µM]	0[10 µM]	-
CCc1ccc(NC(=O)CSc2nnc(-c3cc4occc4n3C)n2-c2ccccc2C)cc1	-	-	-	-	0
Cc1cc(Cl)ccc1OCC(=O)N/N=C1\CC2C=CCC12 (configuration not stated)	0	0	0	-	0
CCSC1=C(C#N)C(c2ccc(OC)c(OC)c2)CC(=O)N1 (configuration not stated)	0	0	0	0	0
O=C(CCN1CCN(c2ccccc2F)CC1)c1ccc(Br)cc1	?	-	0	0	?
COc1ccc(CNC(=O)COC(=O)C2CC3C=CC2C3)cc1 (configuration not stated)	11.2µM	?	0	0[10 µM]	0
CCN(CC)CCCCNC(=O)c1ccc(Cc2nc3ccccc3[nH]2)cc1	0	0	-	-	-
Brc1ccc(/C=N/Nc2ccccc2)cc1	0	?	0	0[10 µM]	?
N/N=C1/CC(=O)NC(=O)N1	?	?	-	0[10 µM]	-
O=C(O)c1ccc2c(c1)C(=O)N(c1cccc(C(=O)/C=C/c3ccccc3)c1)C2=O	0.71µM	-	0[9.22 µM]	0[10 µM]	?
COCC(C)n1c(C)cc(C(=O)COC(=O)/C=C/c2cccc(F)c2)c1C (configuration not stated)	0	-	0	0	-
CCOC(=O)c1cnc(-n2nc(C)cc2C)nc1NC1CCCCC1	25µM	-	0	0	?
CC1(C)CC(=O)C2=C(C1)NCN(Cc1ccccc1)C2	0	0	0	0[10 µM]	0
COc1cccc(Cn2c(=O)c(-c3cccs3)nc3cnc(N(C)C)nc32)c1	?	-	-	0	0
O=C(NCc1ccccc1)c1ccco1	0	0	0	0[10 µM]	0
C/C(=N\NC(=O)c1ccc(CN2CCOCC2)cc1)c1cccc([N+](=O)[O-])c1	19µM	0	0	0[10 µM]	?
COCCNC(=O)c1csc2c1CCCC2	0	16µM	?	0	0
O=c1cc(-c2ccccc2)[nH]c2ccccc12	0	13µM	0	0	?
CC(C)CC(=O)NC(=S)Nc1cccc(NC(=O)c2ccccc2)c1	25.1µM	0	?	0[10 µM]	0
COC(=O)N1[C@H](C)C=C[C@]1(Cc1ccccc1)C(=O)NCc1ccc(N(C)C)cc1	8.9µM	0	-	0	-
CCOC(=O)c1ccc(NC(=O)c2cc3cc(C)ccc3n2C)cc1	-	-	-	-	0
Cn1c(C(=O)N2CCCC(C(=O)NCCCc3ccccc3)C2)cc2sccc21 (configuration not stated)	14.1µM	0	0	0[10 µM]	?
